This passage reports outcome and AC50 results from PubChem BioAssay (EPA / NIEHS).

Test [1] can be described thus: CCTE_Harrill_HTTr_Viability_MCF7: CCTE's 6-hour Cell Viability Assessment for the High-Throughput Transcriptomics (HTTr) Platform, in MCF-7 cells cultured in DMEM + 10% fetal bovine serum, Harrill Lab (AID 2284010). The procedure, abridged: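 MCF-7 cells in DMEM + 10% FBS, 384-well, exposed 6 h to an eight-point dilution series. Membrane integrity scored by high-content imaging of propidium iodide exclusion; bidirectional fit versus DMSO.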

Test [2] is described as follows: CCTE_Harrill_HTTr_Apoptosis_MCF7: CCTE's 6-hour Apoptosis Assessment for the High-Throughput Transcriptomics (HTTr) Platform, in MCF-7 cells cultured in DMEM + 10% fetal bovine serum, Harrill Lab (AID 2284011). The procedure, abridged:
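Read-out: CellEvent Caspase 3/7 Green signal by high content imaging, gain-of-signal indicating apoptosis. MCF-7 cells, DMEM + 10% FBS, eight-point dilution series, 6 h exposure. Curves fitted bidirectionally relative to DMSO negative control.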

In test [3] the target is Nucleoli Translocation, AR (gene 367) (UniProt P10275). The test can be described thus: UPITT_HCI_U2OS_AR_TIF2_Nucleoli_Antagonist: University of Pittsburgh U2OS Androgen Receptor-Transcriptional Intermediary Factor 2 (AR-TIF2) Antagonism High Content Imaging Assay for Nucleoli Translocation (AID 2283997; active means hit-call score of the fitted dose curve at least 0.9, where 1 is the maximum). In outline:
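U2OS cells co-expressing red-fluorescent-tagged human AR and green-fluorescent-tagged TIF2, imaged by high-content microscopy for nucleolar red fluorescence. Antagonist mode against DHT; primary screen at 20 uM final (0.2% DMSO).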

For test [4], the target named is Ratio of Nucleoli Translocation and Cytoplasm, AR (gene 367) (UniProt P10275). Description: UPITT_HCI_U2OS_AR_TIF2_Nucleoli_Cytoplasm_Ratio_Antagonist: University of Pittsburgh U2OS Androgen Receptor-Transcriptional Intermediary Factor 2 (AR-TIF2) Antagonism High Content Imaging Assay for Ratio of Nucleoli Translocation and Cytoplasm (AID 2283999; active means hit-call score of the fitted dose curve at least 0.9, where 1 is the maximum;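 further: antagonists lower the DHT-driven ratio of nucleolar to cytoplasmic red signal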). In outline:
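U2OS cells co-expressing RFP-tagged human AR and GFP-tagged TIF2, antagonist mode with DHT as baseline. Nucleolar-to-cytoplasmic red fluorescence ratio imaged by high-content microscopy; final compound 20 uM (0.2% DMSO) primary, 0.195–50 uM (0.5% DMSO) concentration-response.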

Test [5] shares this target. The test can be described thus: UPITT_HCI_U2OS_AR_TIF2_Nucleoli_Cytoplasm_Ratio_Agonist: University of Pittsburgh U2OS Androgen Receptor-Transcriptional Intermediary Factor 2 (AR-TIF2) Agonism High Content Imaging Assay for Ratio of Nucleoli Translocation and Cytoplasm (AID 2284000; active means hit-call score of the fitted dose curve at least 0.9, where 1 is the maximum;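 further: hits raise the red nucleolar to cytoplasm ratio above vehicle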). In outline: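 U2OS cells expressing RFP-tagged human AR and GFP-tagged TIF2; high-content imaging ratio of nucleolar to cytoplasmic red fluorescence, fitted as gain of signal vs DMSO. Single point at 20 uM final (0.2% DMSO); concentration-response 0.195-50 uM final (0.5% DMSO).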

A short description of test [6]: CCTE_Shafer_MEA_acute_spike_number: CCTE's Neural Acute Assay for Total Number of Spikes, Shafer Lab (AID 2284008).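 Further: curve fitted for decrease in spike count so AC50 reflects inhibitors.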 In outline:
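Rat cortical cultures, DIV 13/15, 37 C. 40 min baseline rec, cpd 0.03-40 uM, 40 min post-dose rec. Band-pass 300-5000 Hz, spike threshold 8x rms; % change in spike count per well, DMSO neg ctrl, loss-of-signal fit.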

Test [7] in a line: CCTE_Shafer_MEA_acute_firing_rate_mean: CCTE's Neural Acute Assay for Mean Firing Rate, Shafer Lab (AID 2284009).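 Further: analyzed for loss of signal so actives lower firing rate relative to DMSO.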 In outline: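 Rat primary cortical neurons on 48-well MEA plates, dosed at 0.03-40 uM on DIV 13 or 15; 40 min spontaneous activity recorded at 37 C before and after compound. Spike rate per electrode averaged per well, expressed as percent change from baseline.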
A short description of test [8]: CCTE_Harrill_HTTr_CellCount_MCF7: CCTE's Cell Proliferation Assessment for the High-Throughput Transcriptomics (HTTr) Platform, Harrill Lab (AID 2284012; active means hit-call score of the fitted dose curve at least 0.9, where 1 is the maximum;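 further: cells exposed to compound for six hours; intended direction is loss of nuclei count meaning fewer cells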). In outline: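 MCF7 cells exposed 6 hours to an eight-point dilution series; Hoechst-stained nuclei counted by high-content imaging. Bidirectional curve fitting against DMSO baseline.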
Test [9] in a line: CCTE_Shafer_MEA_acute_burst_number: CCTE's Neural Acute Assay for Single-Electrode Bursts, Shafer Lab (AID 2284013). In outline:
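Primary rat cortical neurons on 16-electrode MEA wells, treated on DIV 13 or 15 with compound at 0.03-40 uM. Single-electrode burst count from 40-min recordings at 37 C before and after exposure; percent change from baseline per well, DMSO negative control.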

The nature of test [10]: CCTE_Shafer_MEA_acute_burst_duration_mean: CCTE's Neural Acute Assay for Mean Burst Duration, Shafer Lab (AID 2284014).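 Further: hits are decreases in mean burst duration relative to DMSO controls.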 In outline:
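Rat primary cortical neurons on 48-well MEA, treated at DIV 13 or 15 with 0.03-40 uM in at least 3 wells. Value is percent change in mean burst duration, comparing 40 min recordings at 37 C before and during exposure.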

Test [11] in a line: CCTE_Shafer_MEA_acute_per_burst_spike_number_mean: CCTE's Neural Acute Assay for Average Number of Spikes Per Burst, Shafer Lab (AID 2284015).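 Further: hits are decreases in mean spikes per burst versus baseline.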 The procedure, abridged: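 Primary rat cortical neurons on 48-well MEA plates, treated on DIV 13 or 15 at 0.03-40 uM. Spontaneous activity recorded 40 min before and 40 min after compound at 37 C; percent change in mean spikes per single-electrode burst per well, fitted in the loss direction versus DMSO.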

Test [12] is described as follows: CCTE_Shafer_MEA_acute_interburst_interval_mean: CCTE's Neural Acute Assay for Mean Interburst Interval, Shafer Lab (AID 2284016).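 Further: percent change of mean interburst interval versus each well's own pre-dose baseline; curves fitted for decrease in interburst interval relative to DMSO.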 In outline:
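Primary rat cortical neurons on 16-electrode MEA wells were recorded 40 min at baseline on DIV 13 or 15, then 40 min after compound (0.03-40 uM), at 37 C. Value is percent change in mean interburst interval per well, DMSO as negative control.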

Test [13] has as its system DIO1 (gene 1733). Description: CCTE_GLTED_hDIO1: CCTE's human Deiodinase 1 (DIO1) Inhibition Assay, Great Lakes Toxicology and Ecology Division (GLTED) Lab (AID 2283987; active means hit-call score of the fitted dose curve at least 0.9, where 1 is the maximum;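 further: isolated human DIO1 enzyme in a cell-free setup rather than cells; enzyme activity read as free iodide liberated from substrate via Sandell-Kolthoff colorimetry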). In outline:
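Steps: human DIO1 enzyme plus test chemical, 3 h incubation; free iodide then quantified in a second Sandell-Kolthoff step by absorbance. DMSO served as negative control and baseline.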

Test [14] concerns the target Nucleoli Translocation, AR (gene 367) (UniProt P10275). Description: UPITT_HCI_U2OS_AR_TIF2_Nucleoli_Agonist: University of Pittsburgh U2OS Androgen Receptor-Transcriptional Intermediary Factor 2 (AR-TIF2) Agonism High Content Imaging Assay for Nucleoli Translocation (AID 2283998; active means hit-call score of the fitted dose curve at least 0.9, where 1 is the maximum). In outline:
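RFP-AR / GFP-TIF2 cells; cpds diluted in serum-free medium; single-point screen 20 uM final (0.2% DMSO), actives confirmed in triplicate; conc-response 0.195–50 uM final (0.5% DMSO). Readout: nucleolar red fluorescence, positive direction vs DMSO.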

Usually AC50 stands for the concentration at which the activity in the assay is half-maximal.

Structures are written as SMILES. Records with an inconclusive call do not appear. The source made the active and inactive calls. How the source made its calls, unless noted: active means hit-call score of the fitted dose curve at least 0.9, where 1 is the maximum; inactive means score below 0.9.

Chain of Nucleoli Translocation, AR (gene 367) (P10275 whole entry, looked up): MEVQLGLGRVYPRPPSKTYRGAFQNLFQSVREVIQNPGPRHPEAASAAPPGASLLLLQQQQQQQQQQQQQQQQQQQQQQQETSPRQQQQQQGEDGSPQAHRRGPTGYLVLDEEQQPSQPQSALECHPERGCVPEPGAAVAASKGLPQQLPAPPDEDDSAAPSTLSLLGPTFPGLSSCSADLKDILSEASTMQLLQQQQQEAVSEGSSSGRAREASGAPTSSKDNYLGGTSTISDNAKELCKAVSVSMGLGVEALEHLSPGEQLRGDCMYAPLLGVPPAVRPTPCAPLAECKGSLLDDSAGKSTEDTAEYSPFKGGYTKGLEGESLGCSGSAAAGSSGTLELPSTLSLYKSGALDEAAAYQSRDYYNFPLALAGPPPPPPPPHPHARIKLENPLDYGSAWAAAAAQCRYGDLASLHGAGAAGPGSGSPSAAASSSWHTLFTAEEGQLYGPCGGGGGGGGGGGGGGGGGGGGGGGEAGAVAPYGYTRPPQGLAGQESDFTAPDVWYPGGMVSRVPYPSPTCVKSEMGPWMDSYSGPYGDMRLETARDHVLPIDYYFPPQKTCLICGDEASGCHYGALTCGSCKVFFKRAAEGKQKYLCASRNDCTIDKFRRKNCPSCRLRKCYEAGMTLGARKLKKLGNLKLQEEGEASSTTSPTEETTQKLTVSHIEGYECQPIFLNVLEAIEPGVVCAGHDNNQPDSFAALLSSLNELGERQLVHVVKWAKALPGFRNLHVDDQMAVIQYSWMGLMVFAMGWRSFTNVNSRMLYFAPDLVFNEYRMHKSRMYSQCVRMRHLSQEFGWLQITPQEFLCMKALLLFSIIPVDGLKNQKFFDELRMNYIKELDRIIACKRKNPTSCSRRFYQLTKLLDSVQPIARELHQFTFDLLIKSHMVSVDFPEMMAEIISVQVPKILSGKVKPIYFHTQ
Chain of Ratio of Nucleoli Translocation and Cytoplasm, AR (gene 367) (P10275 whole entry, looked up): as above

`COc1cc(OC)nc(NC(=O)NS(=O)(=O)Nc2ccccc2C(=O)N(C)C)n1`: the outcome in test [1] and in test [2] was inactive.
For the compound `Cc1cc(C(=C2C=CC(=Nc3ccc(S(=O)(=O)O)cc3)C=C2)c2ccc(Nc3ccc(S(=O)(=O)O)cc3)cc2)cc(S(=O)(=O)O)c1N`, the compound was classed as inactive in [3], in test [4] and in [5].
On to `CCC(C)c1ccccc1O` (centres undefined), for which the AC50 is 2.06 µM (active) in test [6], 2.06 µM (active) in test [7] and 2.44 µM (active) in test [9]. Besides, the outcome in test [1], in test [2], in [8], in test [10], in [11] and in test [12] was inactive.
On to `O=C(O)C(F)(F)OC(F)(F)C(F)(F)OC(F)(F)C(F)(F)OC(F)(F)C(F)(F)C(F)(F)C(F)(F)F`, for which the AC50 in [13] was 24.6 µM (active).
On to `O=S(=O)(O)c1ccccc1`, for which the outcome in test [1] and in test [2] was inactive.
`CCCCc1ccc2ccccc2c1S(=O)(=O)O`: the compound was classed as inactive in test [14], in test [4] and in [5].
As for `O=C(CCCN1CCC(O)(c2ccc(Cl)cc2)CC1)c1ccc(F)cc1`, the figures for the AC50 in [6] and in [7] were 1.7 µM (active) and 1.78 µM (active), respectively. The result in [1], in test [2], in test [8], in test [9], in [10] and in [11] was inactive. For the same compound, the result in [12] was inactive.
With `CN(Cc1cnc2nc(N)nc(N)c2n1)c1ccc(C(=O)N[C@@H](CCC(=O)O)C(=O)O)cc1`, the compound was called inactive in test [3], in test [14], in [5], in [1] and in [2].
On to `Oc1ccc(Cc2ccccc2O)cc1`, for which the AC50 is 0.00292 µM (active) in test [6], 0.000868 µM (active) in [7] and 0.0236 µM (active) in test [9]. Moreover, the call in [10], in test [11] and in test [12] was inactive.
As to `CC(C)(O)C(=O)c1ccccc1`, the outcome in [1] and in test [2] was inactive.
As to `O=C(NCc1ncc(C(F)(F)F)cc1Cl)c1c(Cl)cccc1Cl`, the call in test [3], in test [14], in test [4], in test [5], in test [1] and in test [2] was inactive.
On to `NS(=O)(=O)O`, for which the result in test [1] and in [2] was inactive.
For the compound `Cc1ccc(N=Nc2c(O)ccc3ccccc23)c(C)c1`, the outcome in test [1] and in test [2] was inactive.
Regarding `CC(O)COc1ccccc1` (centres undefined), the compound was classed as inactive in test [3], in [14], in test [4], in test [5], in test [1] and in test [2]. The call in [8] was inactive.
